Experimental data published in PubChem BioAssay (NCATS).
Calls of active or inactive are those of the source. Calls follow the shape of the dose curve; as a rule, active = well fitted curve in the direction sought with a large enough effect; inconclusive = small, poorly fitted or top-dose-only effect, or another doubt; inactive = no such curve, though single readings can be large; an effect the other way counts as inactive or inconclusive.

These molecules were tested against Alpha-galactosidase (Coffea arabica) (UniProt Q42656) (assay: Counterscreen for Glucocerebrosidase Inhibitors: qHTS Assay for Coffee Bean alpha-Galactosidase at pH 4.5 (AID 957)). Settings: purified coffee bean alpha-galactosidase, fluorogenic substrate; series mostly up to 76.9 µM.
Method in brief: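 Fluorogenic read-out: 4-methylumbelliferone at Ex 365/Em 440 nm after NaOH/glycine stop (pH 10). Enzyme 2 nM, 4-MU-alpha-galactoside 80 uM, citrate buffer pH 4.5, 20 min RT; normalized to no-enzyme and enzyme controls.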

Sequence of Alpha-galactosidase (Coffea arabica) (Q42656 whole entry, looked up): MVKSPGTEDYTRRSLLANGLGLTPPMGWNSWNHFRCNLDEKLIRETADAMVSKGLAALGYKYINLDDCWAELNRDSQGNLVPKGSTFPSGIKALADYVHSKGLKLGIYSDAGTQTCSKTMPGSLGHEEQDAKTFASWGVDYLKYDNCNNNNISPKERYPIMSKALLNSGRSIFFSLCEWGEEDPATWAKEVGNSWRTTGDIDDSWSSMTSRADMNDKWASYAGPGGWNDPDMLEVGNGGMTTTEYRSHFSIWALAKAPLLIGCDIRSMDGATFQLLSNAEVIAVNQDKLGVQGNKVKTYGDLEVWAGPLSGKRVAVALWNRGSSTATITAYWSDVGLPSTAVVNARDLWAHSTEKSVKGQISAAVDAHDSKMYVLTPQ

| Compound | outcome |
| --- | --- |
| Cc1nnc(SCC2=C(C(=O)O)N3C(=O)[C@@H](NC(=O)Cn4cnnn4)[C@@H]3SC2)s1 | inactive |
| C[C@@H](C[N+](C)(C)C)OC(N)=O | inactive |
| NC(=O)C1=CN([C@@H]2O[C@@H](COP(=O)(O)OP(=O)(O)OC[C@@H]3O[C@H](n4cnc5c(N)ncnc54)[C@@H](OP(=O)(O)O)[C@@H]3O)[C@H](O)[C@@H]2O)C=CC1 | inactive |
| Nc1nc(Nc2ccccc2)nc2c1ncn2[C@@H]1O[C@@H](CO)[C@H](O)[C@@H]1O | inactive |
| CC1=C(C(=O)O)N2C(=O)[C@@H](NC(=O)[C@@H](N)C3=CCC=CC3)[C@@H]2SC1 | inactive |
| COc1cccc(OC)c1OCCNC[C@@H]1COc2ccccc2O1 | inactive |
| NCC[C@H]1CCC[C@H](CCN)N1 | inactive |
| CN[C@@H](CC(C)C)C(=O)N[C@@H]1C(=O)N[C@H](CC(N)=O)C(=O)N[C@H]2C(=O)N[C@H]3C(=O)N[C@H](C(=O)N[C@H](C(=O)O)c4cc(O)cc(O)c4-c4cc3ccc4O)[C@H](O)c3ccc(c(Cl)c3)Oc3cc2cc(c3O[C@@H]2O[C@@H](CO)[C@@H](O)[C@@H](O)[C@H]2O[C@H]2C[C@](C)(N)[C@H](O)[C@H](C)O2)Oc2ccc(cc2Cl)[C@@H]1O | inactive |
| CC(=O)N[C@@H](C(=O)O)C(C)(C)SN=O | inactive |

What follows are molecules tested against Alpha-galactosidase (Coffea arabica) (UniProt Q42656) (assay: Counterscreen for Glucocerebrosidase Inhibitors: qHTS Assay for Coffee Bean alpha-Galactosidase at pH 5.9 (AID 998)). Settings: coffee bean alpha-galactosidase enzyme assay; series mostly up to 76.9 µM.
Method in brief: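 Enzyme 2 nM + cpd (0.7 nM–77 uM titration) + 4-MU-alpha-Gal 80 uM, pH 5.9 citrate/Tween-20, RT 20 min, NaOH/glycine stop pH 10, fluor 365/440. Normalized to no-enzyme and full-activity controls; Hill-fit AC50.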

| Compound | outcome |
| --- | --- |
| N[C@H](Cc1ccc(Cl)cc1)C(=O)O | inactive |
| C[C@H](O)[C@H](O)[C@@H]1CNc2nc(N)[nH]c(=O)c2N1 | inactive |
| Cc1nnc(SCC2=C(C(=O)O)N3C(=O)[C@@H](NC(=O)Cn4cnnn4)[C@@H]3SC2)s1 | inactive |
| NC[C@](O)(CS(=O)(=O)O)c1ccc(Cl)cc1 | inactive |
| C[C@@H](C[N+](C)(C)C)OC(N)=O | inactive |
| COc1cc([C@H](O)C(=O)O)ccc1O | inactive |
| CCCCCCCCCCCCCCC/C=C\[C@H](O)[C@@H](NC(=O)CCCCCCCCCCCCC)OC (tested in a mixture with another compound) | inactive |
| NC(=O)C1=CN([C@@H]2O[C@@H](COP(=O)(O)OP(=O)(O)OC[C@@H]3O[C@H](n4cnc5c(N)ncnc54)[C@@H](OP(=O)(O)O)[C@@H]3O)[C@H](O)[C@@H]2O)C=CC1 | inactive |
| NC(=O)c1cc[n+](CC2=C(C(=O)O)N3C(=O)[C@@H](NC(=O)[C@H](c4ccccc4)S(=O)(=O)[O-])[C@@H]3SC2)cc1 | inactive |
| Nc1nc(Nc2ccccc2)nc2c1ncn2[C@@H]1O[C@@H](CO)[C@H](O)[C@@H]1O | inactive |
| CO/N=C(\C(=O)N[C@@H]1C(=O)N2C(C(=O)O)=C(COC(C)=O)CS[C@@H]12)c1csc(N)n1 | inactive |
| C[C@@](N)(Cc1ccc(O)c(O)c1)C(=O)O | inactive |
| N[C@@H]1C=CC=C(C(=O)O)C1 | inactive |
| CCn1ccnc1C[C@@H]1COc2ccccc2O1 | inactive |
| C#C[C@H](N)CCC(=O)O | inactive |
| CC(C)(C)NC[C@H](O)COc1cccc2[nH]c(=O)[nH]c12 | inactive |
| CC1=C(C(=O)O)N2C(=O)[C@@H](NC(=O)[C@@H](N)C3=CCC=CC3)[C@@H]2SC1 | inactive |
| COc1cccc(OC)c1OCCNC[C@@H]1COc2ccccc2O1 | inactive |
| CC(C)NC[C@H](O)c1ccc(NS(C)(=O)=O)cc1 | inactive |
| O=C(O)[C@H]1CCCN(CCC=C(c2ccccc2)c2ccccc2)C1 | inactive |

| Compound | outcome |
| --- | --- |
| Nc1ncnc2c1ncn2[C@@H]1O[C@@H](COP(=O)(O)OP(=O)(O)OP(=O)(O)OP(=O)(O)OC[C@@H]2O[C@@H](n3cnc4c(N)ncnc43)[C@@H](O)[C@H]2O)[C@H](O)[C@@H]1O | inactive |
| NCC[C@H]1CCC[C@H](CCN)N1 | inactive |
| COC(=O)c1c(-c2cc(OC)c(OC)c(OC)c2)c2ccnc(OCc3ncccn3)c2c(=O)n1Cc1ccnc(C)c1 | inactive |
| O=C(O)C[C@@H]1CCCc2ccccc2[C@H]1O | inactive |
| C[C@@H]1CCN=C(N)S1 | inactive |
| CNc1ncnc2c1ncn2[C@H]1C[C@@H](OP(=O)(O)O)[C@H](COP(=O)(O)O)O1 | inactive |
| C[C@]1(C2CCCC2)Cc2cc(OCC(=O)O)c(Cl)c(Cl)c2C1=O | inactive |
| C[C@]12CC3CC(N)(C1)C[C@@](C)(C3)C2 | inactive |
| N[C@H](Cc1cccc(-c2ccccc2CP(=O)(O)O)c1)C(=O)O | inactive |
| CC(C)(C)[C@@]1(O)CCN2C[C@@H]3c4ccccc4CCc4cccc(c43)[C@@H]2C1 | inactive |
| CN[C@@H](CC(C)C)C(=O)N[C@@H]1C(=O)N[C@H](CC(N)=O)C(=O)N[C@H]2C(=O)N[C@H]3C(=O)N[C@H](C(=O)N[C@H](C(=O)O)c4cc(O)cc(O)c4-c4cc3ccc4O)[C@H](O)c3ccc(c(Cl)c3)Oc3cc2cc(c3O[C@@H]2O[C@@H](CO)[C@@H](O)[C@@H](O)[C@H]2O[C@H]2C[C@](C)(N)[C@H](O)[C@H](C)O2)Oc2ccc(cc2Cl)[C@@H]1O | inactive |
| CC(C)NC[C@H](O)c1cc(O)cc(O)c1 | inactive |
| CCOC(=O)C1=C(C)NC(C)=C(C(=O)OC)[C@H]1c1cccc(Cl)c1Cl | inactive |
| Nc1ncnc2c1nc(Sc1ccc(Cl)cc1)n2[C@@H]1O[C@H]2COP(=O)(O)O[C@@H]2[C@H]1O | inactive |
| COc1cc2c(cc1O)CC[C@@H]1[C@@H]2CC[C@@]2(C)[C@H](O)CC[C@H]12 | inactive |
| CC(=O)N[C@@H](C(=O)O)C(C)(C)SN=O | inactive |
| S=C(S)O[C@@H]1C[C@@H]2C[C@H]1[C@@H]1CCC[C@H]21 | inactive |
| O[C@H](CN1CCN(c2cccc(Cl)c2)CC1)C(c1ccccc1)c1ccccc1 | inactive |
| CN(C)C(=O)/N=N\C(=O)N(C)C | inactive |
